CIT2 TOR yeast: alters CIT2-GFP fluorescence in TOR pathway yeast screen; GFP response vs DMSO, % at 10 µM; AID 2029; actives 0.065% (n = 320,000); S. cerevisiae CIT2-GFP strain, flow cytometry, 3 h; 100 means same as DMSO wells;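 active = GFP response relative to DMSO above a set limit, near the screen mean plus 3 SD, cut at about 150% in these data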;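 also: ratio of well median GFP fluorescence to mean of DMSO wells on the plate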
MEP2 TOR yeast: modulators of TOR pathway MEP2-GFP in S. cerevisiae | S. cerevisiae MEP2-GFP strain, flow cytometry GFP, 3 h; 100% = DMSO control level | GFP response vs DMSO, % at 10 µM | actives 0.51% (n = 330,000);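 active = GFP response versus DMSO above a set limit, roughly screen mean plus 3 SD, cut at about 180% in these data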;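 also: median GFP fluorescence of the barcode-gated MEP2-GFP cells per well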
RPL19A TOR yeast: alters RPL19A-GFP fluorescence in TOR pathway yeast screen; actives 0.3% (n = 330,000); S. cerevisiae RPL19A-GFP strain, flow cytometry, 3 h; active compounds read low; percent response vs DMSO, % at 10 µM; AID 2025;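 active = percent response vs DMSO below 50%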;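 also: median channel GFP fluorescence of the barcoded RPL19A-GFP strain; ratio of sample median GFP to plate DMSO average so 100% = DMSO; lower means less RPL19A-GFP as with rapamycin TOR inhibition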
AGP1 TOR yeast: modulators of TOR pathway AGP1-GFP in S. cerevisiae; S. cerevisiae AGP1-GFP multiplex flow cytometry, 3 h; GFP as percent of DMSO wells; GFP response vs DMSO, % at 10 µM; actives 0.02% (n = 320,000);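 active = GFP response relative to DMSO above a set limit, near screen average plus 3 SD, cut at about 150% in these data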;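 also: median GFP channel fluorescence of the gated AGP1 strain per well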
LAP4-GFP MLPCN: alters LAP4-GFP fluorescence in TOR pathway yeast screen | S. cerevisiae LAP4-GFP multiplex, flow cytometry GFP, 3 h; median GFP as percent of DMSO wells | GFP response vs DMSO, % at 10 µM | actives 0.34% (n = 320,000) | AID 2023;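 active = GFP response vs DMSO above a set limit, about the screen mean plus 3 SD, cut at about 150% in these data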
LAP4 cherry2: yeast LAP4-GFP modulation, second cherry pick. GFP response vs DMSO, % at 10 µM. actives 20% (n = 590). shares compounds with LAP4-GFP MLPCN. S. cerevisiae LAP4-GFP strain, flow cytometry GFP, 3 h;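 active = GFP signal as percent of the solvent control above about 150%, meaning raised reporter expression, limit read from the data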;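 also: ratio of well median GFP fluorescence to plate DMSO mean so 100% = DMSO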
MEP2-GFP pick2: second confirmation of modulators of TOR reporter MEP2-GFP in yeast; actives 10% (n = 590); S. cerevisiae MEP2-GFP strain, flow cytometry GFP, 3 h; shares compounds with LAP4-GFP MLPCN; AID 2622; GFP response vs DMSO, % at 10 µM;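 active = GFP signal above 150% of the solvent control wells, that is a rise of more than half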;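 also: median channel GFP fluorescence of all gated yeast cells per well; ratio of median GFP to plate DMSO average so 100% = DMSO level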
RPL19A-GFP pick2: second confirmation of modulators of TOR reporter RPL19A-GFP in yeast | shares compounds with LAP4-GFP MLPCN | S. cerevisiae RPL19A-GFP strain, flow cytometry GFP, 3 h; active compounds read low; 100% means same as DMSO wells | GFP response vs DMSO, % at 10 µM | actives 3% (n = 590);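 active = under 65% GFP response relative to DMSO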;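 also: median GFP channel fluorescence per well over the all cells gate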
CIT2 GFP CP2: yeast CIT2-GFP TOR reporter modulation, second cherry pick; shares compounds with LAP4-GFP MLPCN; actives 8% (n = 590); GFP response vs DMSO, % at 10 µM; AID 2624; S. cerevisiae CIT2-GFP strain, flow cytometry GFP, 3 h; DMSO control wells read 100%;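 active = GFP response vs DMSO above about 150%, limit read from the data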;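 also: median green fluorescence per well over all gated yeast cells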
AGP1-GFP pick2: yeast AGP1-GFP TOR reporter modulation, second cherry pick; S. cerevisiae AGP1-GFP strain, flow cytometry GFP, 3 h; 590 tested, under 10 active; percent response vs DMSO, % at 10 µM; AID 2643; shares compounds with LAP4-GFP MLPCN;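 active = over 150 percent of DMSO response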;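 also: median GFP channel fluorescence over all cells without mother daughter split; sample median GFP divided by mean DMSO control so 100% equals DMSO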
s288c autofluor: yeast s288c autofluorescence artifact, counter-screen | fluorescence change (kMESF span) at 33 µM | 610 tested, under 10 active | shares compounds with LAP4-GFP MLPCN | S. cerevisiae s288c, 520 nm autofluorescence, flow cytometry, 3 h; active compounds read high; zero means same as solvent-only cells;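 active = fluorescence span over the dose series, or activity score, above about 33, limit read from the data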
Yeast autofl DR: TOR screen hit shows autofluorescence in yeast s288c | S. cerevisiae s288c parental, compound autofluorescence, flow cytometry, 3 h | 110 tested, under 10 active | shares compounds with LAP4-GFP MLPCN | fluorescence change (span) at 33 µM;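 active = fluorescence change span, or the activity score built from it, above 25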
TORC1 bypass gr: wildtype yeast growth loss with TORC1 bypass cells unaffected; growth rating (0-3) at 30 µM; S. cerevisiae BY4741 spot growth rating, 48-72 h; active compounds read low; AID 504456; shares compounds with LAP4-GFP MLPCN; 120 tested, under 10 active;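 active = growth rating at most 1 for wild type yeast while the TORC1 bypass strain still grows fully, rated 3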
Starred values were filed as active, the others as inactive; x = no result given. Only some compounds are listed: those with a hit (about 0.89% of all), similar ones and a draw of the others.

SMILES	CIT2 TOR yeast	MEP2 TOR yeast	RPL19A TOR yeast	AGP1 TOR yeast	LAP4-GFP MLPCN	LAP4 cherry2	MEP2-GFP pick2	RPL19A-GFP pick2	CIT2 GFP CP2	AGP1-GFP pick2	s288c autofluor	others
COc1ccc(-c2cc(C(F)(F)F)nc(N)n2)cc1	100.5	103.7	110.8	90.3	96.4	x	x	x	x	x	x
CCOC(=O)C(C(=O)OCC)C(C(=O)OCC)N1CCOCC1 (stereo unspecified)	75.5	88.3	64.5	67.8	180.1*	x	x	x	x	x	1.33
COc1ccccc1NC(=O)C/C(C)=N/NC(=O)c1ccccn1	109.1	102.1	106.2	107.0	95.2	x	x	x	x	x	x
c1ccc(Nc2nc(-c3ccccn3)cs2)cc1	76.1	91.4	78.8	45.9	102.0	x	x	x	x	x	x
Cc1cccc(NC(=O)c2nc[nH]c2C(=O)NCC(=O)OC(C)(C)C)c1	112.2	97.9	97.1	93.1	168.4*	117.2	104.8	91.6	90.4	93.7	x
Cc1ccc2c(c1)N(CC(=O)NCCCN1CC(C)CC(C)C1)C(=O)c1cccnc1O2 (stereo unspecified)	99.7	106.4	102.5	102.0	105.0	x	x	x	x	x	x
COc1ccc2[nH]c3c(c2c1)CCNC3c1ccc([N+](=O)[O-])o1 (stereo unspecified)	266.3*	498.4*	135.2	132.4	313.6*	316.6*	564.2*	145.3	414.4*	133.6	x
COC(=O)c1cn(C(=O)c2ccc(OC)c(OC)c2)c2ccccc12	106.1	113.4	106.5	101.6	102.6	x	x	x	x	x	x
CCN1CCN(c2cc(C)c3cc(NC(=O)c4ccc(OC)c(OC)c4)ccc3n2)CC1	98.2	98.8	100.6	97.3	102.4	x	x	x	x	x	x
N#CC1=C(SCC(=O)Nc2ccc(C(=O)O)cc2)NC(=O)CC1c1ccco1 (stereo unspecified)	91.8	101.9	95.0	96.2	103.3	x	x	x	x	x	x
O=C1CC(c2ccccc2)=NN1c1nc(-c2ccccc2)cs1	61.7	100.3	63.2	39.7	78.9	149.3	213.1*	81.1	144.6	76.5	2.23
Cc1nn(-c2ccccc2[N+](=O)[O-])c(=O)c2ccccc12	76.2	107.4	59.7	22.1	109.0	97.1	93.2	99.0	105.2	98.8	x
CC(=O)Oc1ccc(/C=c2\sc3ncnn3c2=O)cc1	98.8	91.3	101.5	84.9	152.9*	x	x	x	x	x	0.5
COc1cc(/C=C/c2ccc3c(Br)cc(Br)c(O)c3n2)ccc1O	88.5	109.0	94.4	84.3	163.8*	x	x	x	x	x	3.65
Cc1cc(=O)oc2cc(Oc3ccc([N+](=O)[O-])cc3C(F)(F)F)ccc12	94.3	102.3	96.5	95.6	99.0	105.2	104.8	97.8	98.7	103.4	0.11
C/C(=N\NC(=O)c1cc2ccccc2cc1O)c1ccccn1	96.8	119.5	96.8	100.7	216.3*	x	x	x	x	x	1.63

High-throughput results as filed in PubChem BioAssay.
